Source: the supplement of paper PMC12339681
Structures can show the parent of a compound that is named as a salt.

What follows are compounds tested on PBMC-derived induced microglia-like cells (piMGLC) (assay: synaptosome phagocytic index relative to DMSO control (fraction of DMSO); higher = more phagocytosis). Settings: concentration: 10 uM (2 uM for compounds listed in Table S2); pretreatment time: 24 h; assay time: 3 h.
Compound `O=C1N[C@@H](Cc2cnc[nH]2)C(=O)N2CCC[C@@H]12` [Cyclo(his-pro)_(TFA)] has a synaptosome phagocytic index of 0.449. Compound `CC(C)(S)[C@@H](N)C(=O)O` [Penicillamine] has a synaptosome phagocytic index of 0.328. With `Cc1cc([C@@]23c4ccccc4C(=O)N2CCN3C(=O)c2ccc(F)c(F)c2)ccc1Cl` the synaptosome phagocytic index was 0.335. With `Nc1nc(=O)[nH]cc1F` [Flucytosine] the synaptosome phagocytic index was 0.853. Work on `Nc1ncnc2c1ncn2[C@@H]1O[C@H](CO)[C@@H](O)[C@H]1O` [Adenosine] yielded a synaptosome phagocytic index of 0.51. For `COc1ccc(-c2c(C)nn3c(C(F)(F)F)cc(C)nc23)c(F)c1F`, the synaptosome phagocytic index was 0.98. In the case of `CO[C@H]1C(=O)[C@]2(C)[C@@H](OC)C[C@H]3OC[C@@]3(OC(C)=O)[C@H]2[C@H](OC(=O)c2ccccc2)[C@]2(O)C[C@H](OC(=O)[C@H](O)[C@@H](NC(=O)OC(C)(C)C)c3ccccc3)C(C)=C1C2(C)C` [Cabazitaxel], the synaptosome phagocytic index was 0.833. `O=C(O)c1ccccc1O` [Salicylic_acid] gave a synaptosome phagocytic index of 0.557. Compound `CN1CCN(c2cc(-c3ccncc3)c(-c3ccc4ccccc4c3)nn2)CC1` has a synaptosome phagocytic index of 0.903. Work on `CN1CC[C@H](c2c(O)cc(O)c3c(=O)cc(-c4ccccc4Cl)oc23)[C@H](O)C1` [Flavopiridol_(Hydrochloride)] yielded a synaptosome phagocytic index of 0.995. `O=C1Nc2ccc(Cl)cc2[C@@](C#CC2CC2)(C(F)(F)F)O1` [Efavirenz] showed a synaptosome phagocytic index of 0.473. Compound `O=C(CCCCCCC(=O)Nc1ccccc1)NO` [Vorinostat] has a synaptosome phagocytic index of 0.0904. With `CC1CCN(CC[C@H]2CCCN2S(=O)(=O)c2cccc(O)c2)CC1` the synaptosome phagocytic index was 0.817. In the case of `CN1CCN(C2=Nc3ccccc3Nc3ccccc32)CC1` [Deschloroclozapine], the synaptosome phagocytic index was 0.876. `Fc1c(Br)cccc1Nc1ncnc2cc3c(cc12)OCCO3` showed a synaptosome phagocytic index of 0.118. In the case of `O=c1c(-c2ccc(O)cc2)coc2cc(O)ccc12` [Daidzein], the synaptosome phagocytic index was 0.94. With `CC(=O)Nc1ccc(C(=O)Nc2cc(-c3cccs3)ccc2N)cc1` the synaptosome phagocytic index was 0.416. For `CCN(CC)CC(=O)Nc1c(C)cccc1C` [Lidocaine], the synaptosome phagocytic index was 0.907. `CCC1(C)CC(=O)NC1=O` (stereo unspecified) [Ethosuximide] was tested, and the synaptosome phagocytic index was 0.869. Compound `CC(C)c1ccc(CC(=O)N2CCN(c3ccc(C#N)nn3)CC2)cc1` has a synaptosome phagocytic index of 0.943. `Cc1cc(=O)n(-c2ccccc2)n1C` [Antipyrine] gave a synaptosome phagocytic index of 0.601. Work on `COC(=O)C1=C(C)NC(C)=C(C(=O)OCCN(C)Cc2ccccc2)C1c1cccc([N+](=O)[O-])c1` (stereo unspecified) [Nicardipine_(hydrochloride)] yielded a synaptosome phagocytic index of 0.627. `Nc1cc(C(F)(F)F)c(-c2cc(N3CCOCC3)nc(N3CCOCC3)n2)cn1` [Buparlisib] gave a synaptosome phagocytic index of 1.13. With `CN(C)CCCN1c2ccccc2CCc2ccccc21` [Imipramine_(hydrochloride)] the synaptosome phagocytic index was 0.863. `Nc1cc(C(F)(F)F)c(-c2cc(N3CCOCC3)nc(N3CCOCC3)n2)cn1` [Buparlisib_(Hydrochloride)] showed a synaptosome phagocytic index of 0.429. Work on `C[N+]1([O-])CCN(C2=Nc3cc(Cl)ccc3Nc3ccccc32)CC1` [Clozapine_N-oxide_(dihydrochloride)] yielded a synaptosome phagocytic index of 0.606. Work on `CN(C)CCC=C1c2ccccc2CCc2ccccc21` [Amitriptyline_(hydrochloride)] yielded a synaptosome phagocytic index of 0.997. With `CN1CCN2c3ncccc3Cc3ccccc3C2C1` (stereo unspecified) [Mirtazapine] the synaptosome phagocytic index was 1.1. In the case of `Cc1ccc(NC(=O)c2ccc(CN3CCN(C)CC3)cc2)cc1Nc1nccc(-c2cccnc2)n1` [Imatinib_(Mesylate)], the synaptosome phagocytic index was 0.52. With `CN1C(=O)C(Cc2c[nH]c3ccccc23)NC1=S` (stereo unspecified) [Necrostatin-1] the synaptosome phagocytic index was 0.88. `CN(C)CCCN1c2ccccc2CCc2ccc(Cl)cc21` [Clomipramine_(hydrochloride)] showed a synaptosome phagocytic index of 0.39. `O=C(c1ccc(F)cc1)N1CCC[C@H](c2nc(-c3ccc(F)cc3)no2)C1` was tested, and the synaptosome phagocytic index was 0.938. Compound `CC(=O)N1CCc2c(c(N3CCCc4cc(-c5cnn(C)c5)c(C(F)F)cc43)nn2C2CCOCC2)C1` has a synaptosome phagocytic index of 0.59. In the case of `Nc1nc(NC2CC2)c2ncn([C@H]3C=C[C@@H](CO)C3)c2n1` [Abacavir], the synaptosome phagocytic index was 1.15. Compound `C#Cc1cccc(Nc2ncnc3cc(OCCOC)c(OCCOC)cc23)c1` [Erlotinib] has a synaptosome phagocytic index of 0.798. `CCCN(CCc1cccs1)[C@H]1CCc2c(O)cccc2C1` [Rotigotine] gave a synaptosome phagocytic index of 0.995.
